Compound activity deposited in PubChem BioAssay by Buhrlage Lab, Dana-Farber Cancer Institute and Novartis Institutes for BioMedical Research (Cambridge, Mass).
USP8 inh: inhibitors of human USP8 deubiquitinase; Ubiquitin carboxyl-terminal hydrolase 8 (Homo sapiens), P40818; purified USP8, Ub-rhodamine cleavage fluorescence, 30 min; inhibition, % at 20 µM; 47,000 compounds, 4.2% hits; AID 1645853, 2021
USP30 block: inhibitors of human USP30 deubiquitinase. Ubiquitin carboxyl-terminal hydrolase 30 (Homo sapiens), Q70CQ3. purified USP30, Ub-rhodamine cleavage fluorescence. inhibition, % at 25 µM. 47,000 compounds, 5.3% hits
USP17 inh: inhibitors of human USP17 deubiquitinase; 47,000 compounds, 6.5% hits; purified USP17, Ub-rhodamine cleavage fluorescence, 3 h; Ubiquitin carboxyl-terminal hydrolase 17-like protein 5 (Homo sapiens), A8MUK1; inhibition, % at 50 µM; AID 1645855, 2021
Target sequence (A8MUK1 whole entry, looked up): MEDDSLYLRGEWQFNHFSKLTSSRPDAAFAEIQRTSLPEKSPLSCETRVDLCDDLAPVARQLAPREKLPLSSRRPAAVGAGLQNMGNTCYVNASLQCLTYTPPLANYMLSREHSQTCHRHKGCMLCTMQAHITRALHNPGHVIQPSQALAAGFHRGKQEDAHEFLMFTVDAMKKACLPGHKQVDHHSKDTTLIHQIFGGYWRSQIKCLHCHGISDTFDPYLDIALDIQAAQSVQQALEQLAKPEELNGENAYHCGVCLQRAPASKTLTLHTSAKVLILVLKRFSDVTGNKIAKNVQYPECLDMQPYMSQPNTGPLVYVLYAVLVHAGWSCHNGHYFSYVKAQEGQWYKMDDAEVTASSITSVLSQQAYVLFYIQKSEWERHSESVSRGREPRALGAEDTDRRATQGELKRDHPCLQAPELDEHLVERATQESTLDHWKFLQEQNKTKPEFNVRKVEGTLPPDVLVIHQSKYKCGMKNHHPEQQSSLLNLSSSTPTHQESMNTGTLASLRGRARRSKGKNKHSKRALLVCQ
Starred values were filed as active, the others as inactive; . = not tested or not shown. An excerpt weighted towards active compounds, which were near 12% of everything screened. Rule as the data show it: active = inhibition above about 30%; inactive = the rest.

SMILES	USP8 inh	USP30 block	USP17 inh
COc1cnc(CSc2nccc(C)n2)cc1OCC(=O)Nc1cc(C)ccc1C	-4.2	23.5	0.7
CN1CC(=O)N2[C@H](Cc3c([nH]c4ccccc34)C2(C)C)C1=O	-13.4	5.1	16.0
CC1(C)Cc2c(c(-c3ccccc3)nc3sc4c(SCc5ccc(F)cc5)ncnc4c23)CO1	-1.2	8.1	9.1
CCOc1ccc(NC(=O)CCn2c(-c3ccc(OC)cc3)cc(C(C)=O)c2C)cc1	18.5	80.1*	70.3*
COCCNC(=O)c1ccc(Oc2nccnc2Sc2ccccc2)cc1	10.6	15.8	4.2
C=C1CCC[C@]2(C)C[C@H]3OC(=O)C(CN4CCC(C(=O)OCC)CC4)[C@H]3CC12 (stereo partly specified)	-0.4	4.5	-2.3
Cc1ccc(NC(=O)CSc2nnc(-c3cccnc3)o2)cc1F	5.1	22.4	14.3
COc1cccc(C(=O)Nc2nc(-c3nnn(-c4ccc(C)c(F)c4)c3C)ns2)c1	55.7*	95.0*	61.5*
Cn1c(SC(c2ccccc2)c2ccccc2)nnc1-c1ccncc1	10.9	27.2	7.6
CCOc1cccc(NC(=O)c2ccc(S(=O)(=O)N3CCc4ccccc4C3)cc2)c1	27.5	41.3*	52.9*
O=C1COc2ccc(C(=O)NCc3ccc4c(c3)OCO4)cc2N1	2.1	0.3	-5.8
CC(Oc1ccc(F)cc1)C(=O)Nc1ccccc1Br (stereo unspecified)	6.5	7.2	10.1
Cc1ccc2c(=O)c(C(=O)Nc3ccc(F)cc3)cn(CC(=O)NC3CCCC3)c2n1	7.0	-47.0	.
C[C@H]1CCC[C@]2(C)C[C@H]3OC(=O)C(CN4CCC(Cc5ccccc5)CC4)[C@H]3C=C12 (stereo partly specified)	1.5	-23.4	-3.1
CSc1cccc(NC(=O)c2cc(-c3cccnc3)n[nH]2)c1	97.2*	65.4*	78.7*
c1ccc2c(c1)CCN(c1nc3cc4c(cc3s1)OCO4)C2	33.5*	5.3	27.6
COc1cc2c(cc1OC)[C@H]1Cc3cc(OC)c(OC)cc3[C@@H](C2)N1C	17.1	-6.5	13.8
Cc1c(C2CCCN(C(=O)c3ccn(C)n3)C2)n2c(nc1=O)CCC2 (stereo unspecified)	35.6*	37.0*	19.5
O=c1[nH][nH]c(=O)c2n[nH]nc12	92.0*	-35.0	14.4
O=C(Nc1ccc(N2CCOCC2)cc1)c1ccccc1C(=O)c1ccc(F)cc1	-13.1	-25.6	-2.0
CCOc1ccccc1C(=O)Oc1ccc2c(C)cc(=O)oc2c1	35.3*	31.0*	59.4*
C=C1CCC[C@]2(C)C[C@H]3OC(=O)C(CN4CCCCC4C)[C@H]3CC12 (stereo partly specified)	-14.0	43.2*	-0.1
Cc1nc(-c2cccc(-c3noc(-c4ccccn4)n3)c2)cs1	4.8	22.4	18.0
COC(=O)c1cc(C#N)c(NCc2cc(-c3ccc(OC)cc3)no2)nc1C	-7.5	-178.7	-46.1
O=S(=O)(c1cc(-c2nnc(C3CC3)o2)co1)N1CCCC1	0.0	-10.3	-4.3
SMILES	USP8 inh	USP30 block	USP17 inh
OCCSc1nnc(-c2cc3ccccc3[nH]2)n1-c1ccccc1	17.0	18.3	2.2
O=S(=O)(c1ccc(F)cc1)N1CCCn2nnc(COCC3CC3)c2C1	9.0	3.2	0.3
O=C(O)c1cccc(Nc2c(-c3ccccc3O)nc3cnccn23)c1	9.2	-40.4	7.4
Cc1nn(C)cc1C(=O)N1CCC2(CC1)CC1(CO2)Nc2ccccc2-n2cccc21 (stereo unspecified)	56.8*	-35.5	37.7*
O=C(COc1ccc(F)cc1)Nc1cnc(-c2cccc(Cl)c2)nc1	18.4	-246.9	-63.9
O=C(NCc1ccccc1)C(Cc1ccccc1)NS(=O)(=O)c1ccc2c(c1)OCCO2 (stereo unspecified)	30.7*	52.3*	86.4*
CC(C)CC(=O)N1c2ccccc2NC2=C(C(=O)CC(C)(C)C2)C1c1ccco1 (stereo unspecified)	-9.2	-42.6	-19.5
COc1ccc(-n2ccc(=O)c(-c3nc(-c4ccccc4F)no3)n2)cc1OC	45.1*	-283.6	0.1
COc1cc2c(cc1OC)-c1cc(Oc3ccccc3C)nc(=O)n1CC2	-50.3	-65.1	-5.2
NC1=NC2(CCC(c3ccccc3)CC2)n2c(nc3ccccc32)N1 (stereo unspecified)	0.2	-2.8	4.1
O=C(c1cccc(-c2noc(-c3ccc(F)cc3)n2)c1)N1CCCC1	2.6	14.8	0.0
CCn1cc(S(=O)(=O)Nc2ccccc2F)c2cccnc21	17.7	-34.7	7.7
N#Cc1c(C(F)(F)F)cc(-c2ccccc2)nc1-c1ccc(Oc2ccc(Cl)c(F)c2)cc1	-53.8	-420.0	-37.9
O=S(=O)(Nc1ccccc1Cc1ccccc1)c1ccc(Cl)cc1	14.7	31.4*	26.8
CO[C@H]1CC[C@H](O)c2c1oc1c3c4c(c(O)c1c2=O)-c1c(cc2c(Cl)c(C)n(N)c(=O)c2c1O)C[C@@H]4OCO3	25.6	0.5	62.3*
CNC(=O)c1ccccc1NC(=O)c1c(O)c2cccc3c2n(c1=O)CC3	-118.2	-36.7	-23.3
Cc1cccc(N2C(=O)/C(=C\c3ccc4c(c3)OCO4)c3ccccc3C2=O)c1	75.9*	-13.7	41.9*
CCCn1c(=O)c2cc(C(=O)Nc3ccccc3)nn2c2ccccc21	-14.9	0.0	30.6*
Cc1ccc(CS(=O)(=O)c2cn(CC(=O)NCCc3ccccc3)c3ccccc23)cc1	24.9	-3.8	2.7
O=C(CCn1cnc2ccccc2c1=O)N1CCCC(c2nnc(C(F)(F)F)o2)C1 (stereo unspecified)	-12.9	-5.0	-7.9
O=C(O)C1=CC(/C=C/c2ccccc2)n2ncc(C(=O)Nc3ccc(F)cc3)c2N1 (stereo unspecified)	41.5*	-26.7	13.2
Cc1cc(OCC(=O)Nc2ccccc2C#N)nc(N2CCCCCC2)n1	-17.6	.	-9.9
CN1CCCc2cc(C(=O)NCc3ccccc3)sc21	-20.5	-12.4	-19.9
CN(C)CCCn1cnc2scc(-c3ccccc3)c2c1=O	-1.7	-18.9	-5.9
COC(=O)c1cccc(Nc2c(-c3ccccc3O)nc3cnccn23)c1	-8.4	.	-7.7
SMILES	USP8 inh	USP30 block	USP17 inh
O=C(c1ccc2ncccc2c1)N1CCOC(c2cccc(Cc3cccc(Cl)c3)n2)C1 (stereo unspecified)	-14.0	-23.3	-3.7
O=C(Cc1ccc(F)cc1)N1CCC(c2[nH]nc3nccnc23)CC1	-1.6	-8.7	-3.9
COc1ccc(C(=O)Nc2ccc(O)cc2C(=O)O)cc1OC	32.9*	31.9*	18.2
CC(C)CN1CC2(CCN(C(=O)c3ccc[nH]3)CC2)COc2ccccc2S1(=O)=O	7.5	16.2	14.4
Cc1ccc2nc3c(cc2c1)CCN3S(=O)(=O)c1ccc(F)cc1	-4.3	-22.3	1.0
CNc1cc(C)nc(C2CN(C(=O)c3ccc(C)n(C)c3=O)CCO2)c1 (stereo unspecified)	-33.7	32.4*	8.0
COc1ccc(C2(C(=O)N(C)c3nc4c(s3)CCc3occc3-4)CC2)cc1	-164.6	-20.9	3.7
COc1ccc(CC(=O)Nc2nc(-c3ccco3)c(-c3ccco3)s2)cc1	73.2*	-64.2	65.4*
